Screening data: PubChem, The Scripps Research Institute Molecular Screening Center
Only some compounds are listed: those with a hit (about 4.1% of all), similar ones and a draw of the others.
DAX1 inh-1: inhibitors of human orphan nuclear receptor DAX1 (NR0B1); P51843; HEK293 Gal4-DAX1 luciferase reporter, luminescence; inhibition, % at 6.75 µM; hit rate 0.99% among 340,000;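 active = inhibition above the mean over all tested compounds plus 3 SD, cut at about 4.2% in these data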;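 also: 0% = DAX1-transfected cells with DMSO and 100% = empty-vector control cells with DMSO; inhibition shows as a rise in luminescence from relieved DAX1 repression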
ssDAF12 agonist: activates DAF-12 receptor from parasite S. stercoralis; HEK293 ssDAF-12/GRIP1 lit1-tk-luc reporter, luminescence; % of 3 µM dafachronic acid response; activation, % at 6.8 µM; hit rate 1% among 370,000;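 active = activation above the mean over all tested compounds plus 3 SD, cut at about 0.9% in these data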;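 also: 0% = DMSO-only wells and 100% = 3 µM delta7-dafachronic acid wells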
hgDAF-12 ag: activates the H. glycines DAF-12 receptor ligand-binding domain; activation, % at 6.8 µM; hit rate 1.8% among 370,000; HEK293 GAL4-hgDAF12 UAS-luciferase reporter, agonist luminescence; normalized to butyrate control;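 active = activation above a cutoff set at the mean of all screened compounds plus 3 SD, cut at about 10% in these data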;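 also: 0% = DMSO wells and 100% = sodium butyrate wells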
hcDAF12 agonist: H. contortus DAF-12 activation, primary screen. HEK293 hcDAF-12 lit1-tk-luc reporter, luminescence; 0% DMSO, 100% Δ7-dafachronic acid. activation, % at 6.8 µM. hit rate 1.4% among 370,000. AID 652067;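 active = activation above the mean of all tested compounds plus 3 SD, cut at about 5.5% in these data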;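 also: 100% = response to 3 µM Δ7-dafachronic acid high control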
DAX1 inh-2: DAX1 (NR0B1) inhibition, primary screen | HEK293T StAR-luciferase reporter, SF-1/DAX-1 repression relief | inhibition, % at 6.8 µM | hit rate 1.1% among 370,000;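 active = inhibition above the mean over all tested compounds plus 3 SD, cut at about 3.6% in these data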;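 also: 0% = DAX-1 cells with DMSO and 100% = cells lacking DAX-1 with DMSO; higher inhibition means more luminescence from relief of DAX-1 repression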
DAX1 conf: confirmation of human DAX1 (NR0B1) inhibitors; shares compounds with DAX1 inh-2; HEK293T StAR-promoter luciferase reporter, SF-1/DAX-1 repression; inhibition, % at 6.8 µM; hit rate 87% among 2,400; AID 652134;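 active = inhibition above the average of every tested compound plus 3 SD, cut at about 3.8% in these data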;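 also: 0% = DAX-1 cells with DMSO and 100% = no DAX-1 control cells with DMSO; active compounds raise luminescence by relieving repression of the StAR reporter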
Target sequence (P51843 whole entry, looked up): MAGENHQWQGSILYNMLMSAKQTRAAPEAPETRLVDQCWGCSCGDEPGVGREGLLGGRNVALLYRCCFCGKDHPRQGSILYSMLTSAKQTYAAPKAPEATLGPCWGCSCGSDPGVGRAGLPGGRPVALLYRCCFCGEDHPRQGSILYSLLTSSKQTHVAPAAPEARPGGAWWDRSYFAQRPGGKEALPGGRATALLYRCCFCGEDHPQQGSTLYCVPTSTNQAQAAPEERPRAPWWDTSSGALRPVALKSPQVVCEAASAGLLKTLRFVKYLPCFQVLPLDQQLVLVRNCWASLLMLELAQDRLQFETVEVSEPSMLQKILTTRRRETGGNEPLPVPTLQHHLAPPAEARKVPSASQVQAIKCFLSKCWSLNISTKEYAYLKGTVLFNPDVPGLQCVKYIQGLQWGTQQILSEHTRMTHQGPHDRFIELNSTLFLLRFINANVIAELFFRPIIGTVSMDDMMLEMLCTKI
SF1 mutant ctr: nonselective inhibitor or artifact in SF-1 mutant DAX1 counter-screen; shares compounds with DAX1 inh-2; HEK293 StAR-luciferase, SF-1 AF2 mutant, luminescence; inhibition, % at 6.8 µM; hit rate 78% among 2,400; AID 652136;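 active = inhibition above the mean of all tested compounds plus 3 SD, cut at about 3% in these data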;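 also: 0% = DAX-1 transfected cells with DMSO and 100% = cells without DAX-1 with DMSO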
Starred values were filed as active, the others as inactive; . = no result shown.

SMILES	DAX1 inh-1	ssDAF12 agonist	hgDAF-12 ag	hcDAF12 agonist	DAX1 inh-2	DAX1 conf	SF1 mutant ctr
COc1ccc2oc(C(=O)Nc3ccc(C)cn3)c(C)c2c1	3.0	0.1	10.8*	3.8	5.0*	10.0*	6.6*
COc1ccc(OC)c(NC(=O)NC2CCCCCCC2)c1	-1.0	-1.1	1.9	-1.2	0.2	.	.
COc1ccc2nc(SCC(=O)/C(C#N)=C(\C)N)[nH]c2c1	1.0	0.0	9.2	5.8*	4.8*	13.8*	8.8*
C=CCN(Cc1ccc2c(c1)OCO2)C(C#CCCCC)C(C)C (stereo unspecified)	.	-1.2	-0.5	-1.8	.	.	.
CC(C)CNC(=O)OCc1cn(Cc2cc(F)cc(F)c2)nn1	.	-1.2	1.2	-1.0	-0.6	.	.
O=[N+]([O-])c1ncccc1OCc1ccc(Br)cc1F	-0.2	-0.5	10.6*	0.8	0.3	.	.
O=C(Nc1ccc2c(c1)OCCO2)c1ccc(Br)s1	-1.5	1.5*	12.5*	5.8*	5.9*	13.8*	5.6*
Cc1ccc2sc(-c3ccc(NC(=O)/C=C\C(=O)O)cc3)nc2c1	-1.8	0.5	12.0*	6.2*	5.3*	9.9*	6.5*
Cc1c(C(=O)OCC(=O)Nc2ccc(N3CCOCC3)cc2)oc2ccccc12	0.2	-0.9	-1.2	0.9	-0.4	.	.
COc1cccc(N2CCc3c(C)nc4ccc(Cl)cc4c32)c1	-1.0	-1.6	-1.8	-0.8	-0.4	.	.
COc1ccc(S(=O)(=O)NNC(=S)NCCc2ccccc2)c(OC)c1	0.2	-0.9	2.9	-1.4	-0.8	.	.
Cn1c(NC(=O)c2ccccc2)nc(Cc2ccccc2)c1-c1ccccc1	.	-1.5	-1.6	-0.7	-0.7	.	.
CCc1cccc2c(C(=O)C(F)(F)F)cn(CC(=O)N3CCOCC3)c12	-1.8	-1.3	1.3	-1.0	-0.3	.	.
O=C(Nc1ccc(Br)cc1Cl)c1ccc2c(=O)n3c(nc2c1)CCC3	1.4	-1.0	10.0	-0.3	5.1*	5.2*	2.9*
CC(CC(=O)N(CCC1=CCCCC1)c1c(N)n(Cc2ccccc2)c(=O)[nH]c1=O)c1ccccc1 (stereo unspecified)	1.4	-0.8	1.2	0.2	6.3*	1.0	-2.3
CC(=O)Nc1ccc(-c2ccnc3c2CC(C(=O)NCc2ccco2)O3)cc1 (stereo unspecified)	.	0.5	-1.5	4.5	4.7*	11.5*	-6.1
Nc1ncc(-c2ccc(F)cc2)nc1N1CCN(CCO)CC1	.	-1.1	0.3	-0.8	0.9	.	.
O=C(NCCS(=O)(=O)NCCc1ccccc1)c1ccccc1	0.6	-0.3	2.8	1.1	4.7*	3.0	1.2
O=C(O)c1cccc(Nc2nc3ccccc3nc2NS(=O)(=O)c2ccc(F)cc2)c1	-0.8	0.1	1.6	0.3	6.6*	2.7	3.9*
COc1ccc(CCn2nc(C)c([N+](=O)[O-])c2C)cc1	1.4	-0.5	8.8	2.3	4.2*	.	.
Cc1cc(NC(=O)CSc2nnc(-c3ccc4c(c3)OCCO4)o2)no1	-0.7	0.0	10.3	3.9	3.9*	.	.
CC(=O)Nc1ccc(OCCC[n+]2ccccc2)cc1	2.2	-1.1	1.6	1.1	-0.5	.	.
O=C(NNC(=O)c1cc2ccccc2o1)c1ccc(Cl)cc1	1.4	-1.7	1.7	-1.7	-0.1	.	.
CC1CCc2c(sc3ncn(CCO)c(=O)c23)C1 (stereo unspecified)	0.2	-0.7	6.8	2.1	2.3	.	.
O=C(CN1CCN(C(=O)C2CCCO2)CC1)Nc1cc(C(F)(F)F)ccc1Cl (stereo unspecified)	-0.5	-0.6	-3.3	-1.4	-1.8	.	.
SMILES	DAX1 inh-1	ssDAF12 agonist	hgDAF-12 ag	hcDAF12 agonist	DAX1 inh-2	DAX1 conf	SF1 mutant ctr
O=S1(=O)N[C@H](Cc2ccccc2)COc2cccc(N3CCC[C@H]3CO)c21	.	-0.7	0.4	0.2	-0.3	.	.
CCc1ccc(C(=O)NNC(=O)Cn2c(=O)cnc3ccccc32)cc1	-1.2	-0.5	2.2	-1.0	5.4*	1.6	-0.9
Cc1nn(-c2ccccc2)c(Cl)c1/C=N/NC(=O)c1ccnn1C	0.7	-0.5	7.5	3.3	7.2*	9.4*	6.4*
O=C(Nc1ncc(Cc2cccc(Cl)c2Cl)s1)C1CCCO1 (stereo unspecified)	2.8	-0.7	6.6	1.1	2.9	.	.
Clc1ccc(-c2nnc(SCc3ccon3)o2)c(Cl)c1	1.3	0.6	16.1*	6.2*	7.2*	11.0*	5.4*
O=C(Nc1ccc(-c2nc3ccccc3[nH]2)cc1)C1CCCO1 (stereo unspecified)	-1.0	0.0	13.1*	5.4	7.7*	15.3*	8.9*
CCOCc1c(C(=O)N2CCN(CC(=O)Nc3ccc(F)cc3)CC2)oc2ccccc12	-0.8	1.2*	0.9	3.7	0.0	.	.
CCOc1ccc(-c2cn3ccccc3n2)cc1	-3.2	0.2	10.1	5.8*	9.9*	13.9*	4.4*
O=S1(=O)CC(N2CCN(CC3CC3)CC2)CN1Cc1ccc(F)cc1 (stereo unspecified)	.	-0.7	0.0	2.2	5.9*	2.6	-1.4
COC(=O)c1c(C)oc(C)c1S(=O)(=O)N1CCOCC1	0.3	-1.2	-1.1	-0.1	-0.4	.	.
Cc1ccc2c(c1)C(SCC(=O)NCCc1ccccc1)CC1(CCCC1)O2 (stereo unspecified)	3.5	0.0	1.0	-1.4	0.7	.	.
CCN(CC)S(=O)(=O)c1ccc2[nH]c(=O)cc(C(=O)Nc3ccc(C)c(S(=O)(=O)N(CC)CC)c3)c2c1	-0.3	-1.4	-0.5	0.3	-0.3	.	.
Cc1ccc2oc(C(=O)N3CCCCCC3)c(C)c2c1	2.0	-0.1	9.8	4.5	5.3*	5.2*	3.5*
CC(C)c1ccc(NCCC(=O)c2cccs2)cc1	4.0	-1.6	7.1	1.3	0.3	.	.
COc1ccc(CNC(=O)CN(c2cccc(OC)c2)S(C)(=O)=O)cc1	0.6	-1.4	-1.5	1.9	0.0	.	.
COC(=O)C1CCCN(C(=O)C2CCN(S(=O)(=O)c3ccc([N+](=O)[O-])cc3)CC2)C1 (stereo unspecified)	.	-1.9	1.4	-1.4	-1.7	.	.
COc1ccc2c(c1)CN1C(=O)N(CCc3ccccc3)S(=O)(=O)CC21 (stereo unspecified)	.	-0.6	4.8	1.2	0.8	.	.
Cc1ccc2oc(=O)c3cnn(CC(=O)N4CCc5ccccc5C4)c3c2c1	6.3*	-1.1	2.7	0.6	0.1	.	.
C/C(=N\NC(=O)c1ccoc1C)c1ccc(Br)s1	1.8	-0.5	10.1	1.5	5.8*	1.5	-0.1
CCOC(=O)[C@]12CCCC=C1N(Cc1ccco1)C(=O)[C@H](CC(=O)NCc1ccccc1)C2	.	-1.4	2.5	1.1	4.7*	1.4	2.7
Cc1ccc(/C=N\NC(=O)c2ccc3c(c2)OCO3)o1	0.6	-0.1	4.7	5.5	5.2*	3.5	2.9*
